# Source: the supplement of paper PMC8253809
# Columns and labels:
# Assay in all cases: growth inhibition (% activity, log2 RLU normalised to DMSO / staurosporine); higher = more growth inhibition
# Settings in all cases: 33 µM
# DIPGX29 = system: DIPGX29 (H3.3 K27M diffuse intrinsic pontine glioma line)
# Summary of the method: (§1)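 Approved drugs were tested in triplicate at a single final concentration of about 33 μM for 7 days at 37 °C, 5% CO2, on pHGG cell lines and H9-derived neural stem cells. Readout was CellTiter-Glo luminescence, log2-transformed and scaled per plate to % activity between solvent and positive control wells. The median over replicates gives the growth-inhibition value.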
# DIPGX37 = system: DIPGX37 (H3.3 K27M diffuse intrinsic pontine glioma line)
# Summary of the method: as §1
# DIPGX7 = system: DIPGX7 (H3.3 K27M diffuse intrinsic pontine glioma line)
# Summary of the method: as §1
# DIPGX9 = system: DIPGX9 (diffuse intrinsic pontine glioma line)
# Summary of the method: as §1
# HGGX39 = system: HGGX39 (paediatric high-grade glioma line)
# Summary of the method: as §1
# HGGX6 = system: HGGX6 (H3.3 G34R paediatric high-grade glioma line)
# Summary of the method: as §1
# HNSC = system: HNSC
# Summary of the method: as §1
# SUDIPGIV = system: SUDIPGIV (diffuse intrinsic pontine glioma line)
# Summary of the method: as §1
# SUDIPGVI = system: SUDIPGVI (diffuse intrinsic pontine glioma line)
# Summary of the method: as §1
# SUDIPGXIII = system: SUDIPGXIII (diffuse intrinsic pontine glioma line)
# Summary of the method: as §1
SMILES,growth inhibition (DIPGX29) [%],growth inhibition (DIPGX37) [%],growth inhibition (DIPGX7) [%],growth inhibition (DIPGX9) [%],growth inhibition (HGGX39) [%],growth inhibition (HGGX6) [%],growth inhibition (HNSC) [%],growth inhibition (SUDIPGIV) [%],growth inhibition (SUDIPGVI) [%],growth inhibition (SUDIPGXIII) [%]
CN1CCCC(n2nc(Cc3ccc(Cl)cc3)c3ccccc3c2=O)CC1 (stereo not given),3.68,2.48,4.68,2.54,7.54,3.65,0.14,1.76,0.965,2.09
COc1ccc2cccc(CCNC(C)=O)c2c1,-3.08,-0.948,-1.76,-2.3,-1.63,-4.45,-2.84,-2.11,-2.45,-0.361
CC(C)(O/N=C(\C(=O)N[C@@H]1C(=O)N2C(C(=O)[O-])=C(C[n+]3ccccc3)CS[C@H]12)c1csc(N)n1)C(=O)O,-0.082,3.29,2.31,0.416,1.23,-0.0518,1.13,-0.671,2.58,0.376
CC(=O)OCC(=O)[C@@]1(O)CC[C@H]2[C@@H]3CCC4=CC(=O)C=C[C@]4(C)[C@@]3(Cl)[C@@H](Cl)C[C@@]21C,0.772,1.33,1.5,3.59,0.199,-1.27,8.39,-2.64,-2.25,1.64
O=NN(CCCl)C(=O)NC1CCCCC1,0.207,0.604,3.11,1.74,2.6,0.392,8.64,0.873,2.64,0.32
N=C(N)NCCN1CCCCCCC1,1.99,-0.0479,2.35,1.9,2.8,1.1,5.04,0.15,5,-0.376
CNNCc1ccc(C(=O)NC(C)C)cc1,2.14,-0.517,2.87,1.95,3.29,0.0869,6.38,-0.464,2.55,-0.216
NC(=O)c1cn(Cc2c(F)cccc2F)nn1,-1.15,-0.27,-2,-1.13,-1.24,-1.04,-2.69,-1.85,-0.117,0.834
CCS(=O)(=O)CCn1c([N+](=O)[O-])cnc1C,-0.456,1.05,-1.24,-0.171,-0.367,-1.57,-1.98,-0.809,-3.73,0.464
CCN[C@@H]1C[C@H](N)[C@@H](O[C@H]2OC(CN)=CC[C@H]2N)[C@H](O)[C@H]1O[C@H]1OC[C@](C)(O)[C@H](NC)[C@H]1O,0.443,3.8,2.72,2.1,2.39,-0.182,8.55,3.28,2.97,2.03
CCCCN(CCCC)CCCOC(=O)c1ccc(N)cc1,2.46,2.29,5.01,2.44,6.95,5.63,8.9,1.64,3.72,-1.97
CC(=O)S[C@@H]1CC2=CC(=O)CC[C@]2(C)[C@H]2CC[C@@]3(C)[C@@H](CC[C@@]34CCC(=O)O4)[C@H]12,1.45,4.15,2.4,1.65,4.84,2.78,1.61,1.73,2.19,0.862
O=C(O)c1ccccc1,-1.57,1.08,-0.546,-0.0449,0.585,-1.44,1.02,1.15,-2.88,1.73
Cc1ccccc1N1C(=O)c2cc(S(N)(=O)=O)c(Cl)cc2NC1C (stereo not given),-2.6,0.236,-3.01,-0.0701,-1.7,-0.825,-3.02,-1.65,-1.57,-0.324
CO[C@H]1/C=C/O[C@@]2(C)Oc3c(C)c(O)c4c(O)c(c(/C=N/N5CCN(C)CC5)c(O)c4c3C2=O)NC(=O)/C(C)=C\C=C\[C@H](C)[C@H](O)[C@@H](C)[C@@H](O)[C@@H](C)[C@H](OC(C)=O)[C@@H]1C,-0.241,-0.311,-0.321,-1.43,0.825,3.31,-3.9,-0.0069,-1.69,1.7
O=C(CCCCCCC(=O)Nc1ccccc1)NO,46.8,23.9,51.7,49.5,18.5,33.7,70.6,44.9,38.5,28
CO[C@H]1/C=C/O[C@@]2(C)Oc3c(C)c(O)c4c(O)c(c5c(nc6cc(C)ccn65)c4c3C2=O)NC(=O)/C(C)=C\C=C\[C@H](C)[C@H](O)[C@@H](C)[C@@H](O)[C@@H](C)[C@H](OC(C)=O)[C@@H]1C,-0.23,1.09,0.284,1.81,1.27,1.5,0.942,-1.07,1.39,-1.05
NCCc1ccc(O)c(O)c1,-0.86,1.63,-0.591,0.714,0.908,-1.23,5.73,1.26,0.907,-1.27
CC1(C)S[C@@H]2[C@H](NC(=O)[C@H](NC(=O)N3CCN(S(C)(=O)=O)C3=O)c3ccccc3)C(=O)N2[C@H]1C(=O)O,-1.26,0.368,-0.979,-1.9,-0.656,-0.1,-2.17,0.286,-2.19,2.64
C=C[C@]1(C)C[C@@H](OC(=O)CSC(C)(C)CNC(=O)[C@H](N)C(C)C)[C@]2(C)[C@H](C)CC[C@]3(CCC(=O)[C@H]32)[C@@H](C)[C@@H]1O,2.79,0.213,4.74,1.8,20.9,4.36,15.7,29.9,1.61,46.4
